From PubChem BioAssay
Activity calls are given as the source filed them. Unless noted, how the calls were made is not given here.

Experiments:
[1] = resazurin metabolic signal in HepG2 cells – cell-based, resazurin fluorescence, 24 h, PK04 Diversity Set, profiling panel (AID 1172); conditions: HepG2 viability, higher = more signal; further: test concentration not given here
[2] = budding yeast growth changes without added modifier – OD600, strain BY4716, 24 h, basal condition, primary screen (AID 1173); conditions: S. cerevisiae BY4716 growth, OD600, 24 h; higher = more signal, called active from +8 up or from −8 down
[3] = viability profiling in MM1S myeloma cells – cell-based, resazurin fluorescence, basal, 24 h, PK04 Diversity Set, profiling panel (AID 1174); conditions: higher = more signal, called active from +8 up or from −8 down;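 further: MM1S multiple myeloma cell line; test concentration not given here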
[4] = target: Dihydroorotate dehydrogenase (quinone), mitochondrial (Plasmodium falciparum (isolate 3D7)) (UniProt Q08210); experiment: inhibition of P. falciparum DHODH – biochemical, C-terminal His tag, absorbance 600 nm, primary screen (AID 1175); conditions: PfDHODH enzyme, DCIP absorbance 600 nm; higher = more signal, called active from +8 up or from −8 down;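 further: recombinant parasite enzyme with a five histidine tag at its C terminus; test concentration not given here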
Chain of Dihydroorotate dehydrogenase (quinone), mitochondrial (Plasmodium falciparum (isolate 3D7)) (Q08210 whole entry, looked up): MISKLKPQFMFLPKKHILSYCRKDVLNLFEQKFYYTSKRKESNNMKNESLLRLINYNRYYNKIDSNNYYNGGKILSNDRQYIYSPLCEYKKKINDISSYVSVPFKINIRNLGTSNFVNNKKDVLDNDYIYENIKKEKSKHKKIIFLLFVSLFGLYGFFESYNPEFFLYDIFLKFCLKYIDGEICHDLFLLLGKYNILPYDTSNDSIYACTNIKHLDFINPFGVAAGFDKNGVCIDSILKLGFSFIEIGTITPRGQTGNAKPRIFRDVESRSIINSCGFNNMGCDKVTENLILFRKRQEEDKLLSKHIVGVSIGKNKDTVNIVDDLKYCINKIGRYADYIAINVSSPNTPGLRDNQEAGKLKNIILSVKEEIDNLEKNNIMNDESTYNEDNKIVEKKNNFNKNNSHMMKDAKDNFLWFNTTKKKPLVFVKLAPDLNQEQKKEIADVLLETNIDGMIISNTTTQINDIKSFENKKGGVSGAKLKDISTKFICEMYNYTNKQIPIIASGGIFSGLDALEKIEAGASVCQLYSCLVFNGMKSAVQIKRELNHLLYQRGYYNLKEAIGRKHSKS

[5] = inhibition of PAO1 biofilm formation – strain PAO1, LB-PBS medium, absorbance 600 nm, primary screen (AID 1176); further: test concentration not given here; conditions: P. aeruginosa PAO1 growth/biofilm, A600, 12 h; higher = more signal
[6] = growth modulation of vineyard yeast isolate – strain RM11-1a, OD600, basal, 24 h, primary screen (AID 1177);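 further: cultures grown under basal conditions with no added stressor; test concentration not given here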; conditions: S. cerevisiae RM11-1a growth, OD600, 24 h; higher = more signal, called active from +8 up or from −8 down
[7] = growth of efflux-deficient E. coli DRC39 – strain DRC39, OD650, 24 h, E. coli filamentation inducers, primary screen (AID 1178);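 further: growth measured as culture turbidity by optical density at 650 nm; test concentration not given here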; conditions: E. coli DRC39 acrAB, higher = more signal, called active from +8 up or from −8 down
[8] = growth of efflux-deficient E. coli DRC39 – strain DRC39, OD650, 48 h, E. coli filamentation inducers, primary screen (AID 1179);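 further: screen aims at cell division blockers that make cells filament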; conditions: E. coli DRC39 delta-acrAB growth, higher = more signal, called active from +8 up or from −8 down
[9] = viability profiling in RPMI8226 myeloma cells – cell-based, resazurin fluorescence, basal, 24 h, PK04 Diversity Set, profiling panel (AID 1180); conditions: higher = more signal;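 further: RPMI8826 multiple myeloma cell line at 5000 cells per well; test concentration not given here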
[10] = target: E3 ubiquitin-protein ligase XIAP (Homo sapiens) (UniProt P98170); experiment: small molecules binding XIAP protein – biophysical, small-molecule microarray, fluorescence 635 nm, primary screen (AID 1181); conditions: higher = more signal;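 further: score merges 667 nm emission and signal to noise over triplicate slides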
Chain of E3 ubiquitin-protein ligase XIAP (Homo sapiens) (P98170 whole entry, looked up): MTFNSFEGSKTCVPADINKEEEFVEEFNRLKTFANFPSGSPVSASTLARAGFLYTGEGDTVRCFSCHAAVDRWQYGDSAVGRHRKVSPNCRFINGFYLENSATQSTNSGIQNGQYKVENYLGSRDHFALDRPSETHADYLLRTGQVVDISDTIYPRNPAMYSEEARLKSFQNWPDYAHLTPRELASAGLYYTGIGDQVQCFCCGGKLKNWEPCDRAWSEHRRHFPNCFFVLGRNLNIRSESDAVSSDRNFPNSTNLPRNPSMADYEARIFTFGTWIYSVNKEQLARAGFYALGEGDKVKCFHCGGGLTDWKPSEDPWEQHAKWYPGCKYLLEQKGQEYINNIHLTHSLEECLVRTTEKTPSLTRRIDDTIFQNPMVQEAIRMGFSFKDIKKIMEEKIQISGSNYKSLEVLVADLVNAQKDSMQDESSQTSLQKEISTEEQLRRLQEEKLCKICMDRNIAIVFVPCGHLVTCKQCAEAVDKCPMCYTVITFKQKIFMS

Row | SMILES | z-score [1] | z-score [2] | z-score [3] | composite z-score [4] | z-score [5] | z-score [6] | z-score [7] | z-score [8] | z-score [9] | composite z-score [10]
1 | O=C1OCCC=C[C@H]2OC34C=CCN(CCN5CCOCC5)C(=O)[C@H]3N(CCCCCCO)C(=O)[C@@H]4C12 (stereo not given in full) | 0.24 | 0.039 (inactive) | -0.0328 (inactive) | 0.369 (inactive) | -0.373 (inactive) | 0.626 (inactive) | 1.14 (inactive) | 1.43 (inactive) | 0.22 | 0.464
2 | O=C1[C@H]2C=C(Br)[C@H](C[C@@H]2c2ccccc2)[C@@]12CO2 | -0.25 | -7.98 (inactive) | -0.727 (inactive) | 0.402 (inactive) | -0.14 (inactive) | -0.13 (inactive) | -1.29 (inactive) | -1.58 (inactive) | -0.579 | -0.228
3 | CC(=O)NCCCC[C@@H]1NC(=O)[C@@H]2C[C@H](C(=O)NCCCCCCNC(=O)CS)[C@H](c3cccc(OCCO)c3)N2C1=O | -0.396 | 0.174 (inactive) | -0.449 (inactive) | -0.424 (inactive) | 0.752 (inactive) | -0.407 (inactive) | 0.293 (inactive) | 0.367 (inactive) | -1.05 | -0.0791
4 | C#CCN(Cc1ccccc1Br)C(/C=C/c1ccccc1)CO (stereo not given) | -0.54 | -6.66 (inactive) | 0.862 (inactive) | 0.34 (inactive) | -0.365 (inactive) | -1.26 (inactive) | 1.1 (inactive) | -0.494 (inactive) | -0.166 | 0.147
5 | O=C(NCc1ccc(F)cc1)[C@H]1C[C@H]2C(=O)N[C@@H](Cc3ccccc3)C(=O)N2[C@H]1c1ccc(O)cc1 | -0.354 | 1.41 (inactive) | 0.396 (inactive) | -0.0513 (inactive) | -0.0185 (inactive) | 1.23 (inactive) | 0.222 (inactive) | -0.324 (inactive) | 0.512 | -0.224
6 | C=CCOC(=O)[C@@H]1[C@H]2C(=O)O[C@H](c3ccccc3)[C@H](c3ccccc3)N2[C@H](c2ccc(OCCOC(=O)[C@@H]3C[C@@H]4C(=O)N[C@@H](CCCCN(C)C)C(=O)N4[C@@H]3c3ccc(O)cc3)cc2)[C@@]12C(=O)Nc1ccc(I)cc12 | 0.883 | -0.955 (inactive) | -0.078 (inactive) | -0.262 (inactive) | 0.531 (inactive) | 1.65 (inactive) | -0.821 (inactive) | 0.0885 (inactive) | -0.153 | -0.157
7 | CC(=O)N1Cc2ccccc2C[C@@]2(COC(c3ccc(OCCCO)cc3)=N2)C1=O | 1.17 | -0.797 (inactive) | -0.15 (inactive) | -0.469 (inactive) | 2.26 (inactive) | -0.723 (inactive) | 1.73 (inactive) | 2.3 (inactive) | 0.266 | 1.2
8 | CN1C(=O)C2C=CC(C(O)c3ccc(-c4ccccc4)s3)N(N(c3ccccc3)c3ccccc3)C2C1=O (stereo not given) | -0.748 | -0.215 (inactive) | -0.609 (inactive) | -0.585 (inactive) | 1.23 (inactive) | 0.512 (inactive) | -0.554 (inactive) | -0.24 (inactive) | -0.109 | 0.174
9 | CCCC#C[Si](O[C@H](CC)c1cn([C@H](CO)Cc2ccccc2)nn1)(C(C)C)C(C)C | 0.442 | -12.8 (active) | 0.11 (inactive) | 0.225 (inactive) | 0.0885 (inactive) | 0.852 (inactive) | -0.281 (inactive) | -0.154 (inactive) | 0.114 | -0.121
10 | O=C1O[C@H](c2ccccc2)[C@H](c2ccccc2)N2[C@H]1[C@@H](C(=O)O)[C@]1(C(=O)Nc3ccc(C#CC4=CCCCC4)cc31)[C@H]2c1ccccc1OCCO | -1.19 | -1.17 (inactive) | -5.12 (inactive) | -6.35 (inactive) | 2.36 (inactive) | 1.73 (inactive) | -0.0532 (inactive) | 0.0958 (inactive) | -6.63 | -0.102
11 | OC([C@@H]1CC(c2ccccc2)=NO1)[C@H]1CC(c2ccccc2)=NO1 (stereo not given in full) | 0.447 | -1.39 (inactive) | 0.129 (inactive) | -0.543 (inactive) | -0.0704 (inactive) | 1.16 (inactive) | 2.32 (inactive) | 1.16 (inactive) | 0.236 | -0.159
12 | C=C(CCCC)C(=O)CC[C@H](OC(=O)c1cccnc1)c1ccccc1OCCO | 0.619 | -0.716 (inactive) | -2.19 (inactive) | -0.363 (inactive) | -0.317 (inactive) | -1.61 (inactive) | 0.836 (inactive) | -0.0762 (inactive) | -2.29 | 0.0374
13 | C#CCN(CC=C(C)C)[C@H](CO)c1ccccc1 | 0.0941 | -8.3 (active) | 0.101 (inactive) | -2.54 (inactive) | -0.635 (inactive) | -0.0386 (inactive) | -0.997 (inactive) | -1.3 (inactive) | -0.544 | -0.165
14 | COCCOC(=O)N1C(=O)[C@@]2(c3cc(C#CCCO)ccc31)[C@H](C(=O)N1CCc3cc(OC)c(OC)cc3C1)[C@H]1C(=O)O[C@H](c3ccccc3)[C@H](c3ccccc3)N1[C@@H]2c1ccc(O)cc1 | 0.0444 | -0.253 (inactive) | -0.419 (inactive) | -0.268 (inactive) | 0.875 (inactive) | 2.12 (inactive) | 0.316 (inactive) | 0.884 (inactive) | -0.368 | -0.0812
15 | O=C(C1N=C(c2ccc(OCCCO)cc2)N(c2ccccc2)O1)N1CCOCC1 (stereo not given) | 0.55 | -1.3 (inactive) | 0.466 (inactive) | -1.09 (inactive) | -0.91 (inactive) | -1 (inactive) | 1.42 (inactive) | 1.92 (inactive) | 2.12 | -0.163
16 | CC1CC/C=C\[C@H]2OC34C=CCN(Cn5nnc6ccccc65)C(=O)[C@H]3N(C(CO)C(C)C)C(=O)[C@@H]4C2C(=O)O1 (stereo not given in full) | 0.913 | 0.673 (inactive) | -1.29 (inactive) | -0.64 (inactive) | 0.357 (inactive) | -0.271 (inactive) | 0.465 (inactive) | 0.275 (inactive) | 0.0555 | 0.646
17 | CCN(CC)c1ccc(N2CC=CC34O[C@@H]5/C=C\CCCOC(=O)C5[C@H]3C(=O)N(CCO)[C@@H]4C2=O)cc1 (stereo not given in full) | -1.46 | 0.245 (inactive) | -0.0391 (inactive) | 0.174 (inactive) | -0.606 (inactive) | 0.747 (inactive) | -1.16 (inactive) | -1.26 (inactive) | 0.547 | 0.56
18 | O=C1O[C@H](c2ccccc2)[C@H](c2ccccc2)N2[C@H]1[C@@H](C(=O)O)[C@]1(C(=O)Nc3ccc(C#CCCO)cc31)[C@H]2c1ccc(O)cc1 | 1.11 | -0.326 (inactive) | 1.5 (inactive) | 0.158 (inactive) | 0.0568 (inactive) | 0.0737 (inactive) | 0.994 (inactive) | 1.69 (inactive) | 1.14 | -0.127
19 | O=C1C[C@]2(c3ccc([N+](=O)[O-])cc3)C(=O)N(CCN3CCOCC3)c3cc(CO)ccc3[C@H]2N1C1CCCCC1 | -0.592 | -0.0979 (inactive) | -0.399 (inactive) | -7.11 (inactive) | 0.0993 (inactive) | -0.974 (inactive) | 1.06 (inactive) | 1.66 (inactive) | 0.186 | -0.16
20 | C=C/C=C/[C@H]1C(=C)CN([C@@H](Cc2ccccc2)C(=O)OC)[C@@H]1[C@H](O)Cc1ccccc1 | 0.28 | -1.91 (inactive) | 0.883 (inactive) | -1.09 (inactive) | 0.531 (inactive) | -0.609 (inactive) | 0.701 (inactive) | 0.595 (inactive) | 0.73 | 0.643
21 | COc1cc2c(cc1OC)CN(C(=O)[C@@H]1[C@H]3C(=O)O[C@H](c4ccccc4)[C@H](c4ccccc4)N3[C@H](c3ccc(O)cc3)[C@@]13C(=O)Nc1ccc(C#CC4(O)CCCCCC4)cc13)CC2 | 0.396 | -0.313 (inactive) | 0.323 (inactive) | -0.495 (inactive) | 0.958 (inactive) | 0.525 (inactive) | 0.241 (inactive) | 0.475 (inactive) | 0.777 | -0.0559
22 | O=C1c2ccccc2[C@@]2(Cc3ccccc3N(CC(F)(F)F)C2=O)[C@H](c2ccc(CO)cc2)N1Cc1ccccc1Cl | 0.0685 | 0.386 (inactive) | 0.192 (inactive) | -22.2 (active) | 0.848 (inactive) | -0.399 (inactive) | 0.424 (inactive) | -0.411 (inactive) | 0.638 | 0.176
23 | C=CCNC(=O)[C@H]1[C@@H]2C(=O)O[C@@H](c3ccccc3)[C@@H](c3ccccc3)N2[C@@H](c2ccc(OCCO)cc2)[C@]12C(=O)N(C(=O)OCCOC)c1ccccc12 | -0.732 | 1.41 (inactive) | -0.738 (inactive) | 1.17 (inactive) | 1.11 (inactive) | 2.32 (inactive) | -0.595 (inactive) | -1.27 (inactive) | -0.0749 | -0.0969
24 | CCCC=C(CCC)[C@@H](NS(=O)(=O)c1cccs1)c1ccc(C(=O)OC)cc1 | -0.395 | 0.91 (inactive) | 1.18 (inactive) | 0.335 (inactive) | 0.535 (inactive) | 1.59 (inactive) | 0.588 (inactive) | -0.424 (inactive) | -5.85 | 0.0248
25 | O=C1C2C=CC(C(O)C3CCCCC3)N(Nc3ccc([N+](=O)[O-])cc3)C2C(=O)N1c1ccccc1 (stereo not given) | -1.13 | 0.581 (inactive) | -0.772 (inactive) | 1.14 (inactive) | 0.409 (inactive) | 1.09 (inactive) | -0.915 (inactive) | -1.96 (inactive) | -0.675 | 0.242
